These results are taken from paper PMC5540273 (PLoS ONE, 2017).

Molecules are shown by their SMILES. A value given as a limit tells only on which side of the number the result lay.
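Also: kd values determined as follow-up on hits from a single-replicate KINOMEscan panel screen.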

One assay relates to ROCK2.
For `CSc1nn2c(=O)cc(N3CCOCC3)nc2n1Cc1cccc(C(F)(F)F)c1C` [GSK2363608], binding was characterised by a dissociation constant (Kd) of 82 nM. In other words, the double-digit nanomolar range.

As to `CC1=C(C(=O)Nc2cc3cn[nH]c3cc2F)C(c2ccc(C(F)(F)F)cc2)CC(=O)N1` (stereo not drawn) [GSK429286], the affinity, expressed as Kd, was 2.7 nM.

Consider `O=S(=O)(c1ccc(-c2ccnc3[nH]ccc23)cc1)N1CCCC1` [GSK846226], for which the affinity, expressed as Kd, was 350 nM.

The subject of a further assay is T1, RSK4(Kin.Dom.2-C-terminal).
T1 construct: gene RPS6KA6
For `CS(=O)(=O)c1ccc(-c2c(-c3ncn[nH]3)sc(N3CCOCC3)c2C#N)cc1`, the Kd (usually the free concentration of one partner at which half of the binding sites on the other are occupied at equilibrium, for simple one-to-one binding) is over 10000 nM.

Take `Fc1cc(Cl)ccc1Nc1ccnc2cc(I)ccc12` [GW551191]: the affinity, expressed as Kd, was 730 nM.

`Fc1cc(Cl)ccc1Nc1ccnc2cc(-c3ccc(CN4CCCCC4)o3)ccc12` [GW560116] gave a Kd of 670 nM.

For a further assay, the system named is SLK.
Consider `COc1cc2ncn(-c3cc(OCC4CCCO4)c(C(N)=O)s3)c2cc1OC` (stereo not drawn) [GSK204607], for which the Kd is over 10000 nM.

`CN(C)CCN(C)C(=O)c1cc(-c2ccncc2)c(-c2ccc(Cl)c(O)c2)o1.Cl.Cl` [SB-710397] came in with a Kd of 3600 nM.

`Cc1ccccc1-n1cnc2c(N)ncnc21` [SKF-97510] registered a Kd of over 10000 nM.
